Drawing on PubChem BioAssay (EPA / NIEHS), this text covers outcome and AC50 for 21 compounds.

Values joined by “and” are separate entries in the source; they are usually repeats but may differ in a detail not shown here. Equal values may be shown once. Results filed as inconclusive are left out. Some compounds were tested as several samples or in several runs, with calls that do not always agree. Active and inactive are the calls of the source. The calls were made as follows: active = hit-call score of the fitted dose curve at least 0.9, where 1 is the maximum; inconclusive = response in the unintended direction; inactive = score below 0.9.

A short description of test [1]: ATG_XTT_Cytotoxicity: Cytotoxicity Assessment in the Attagene TRANS-FACTORIAL HepG2 Assay (AID 2283584). In a few lines: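 HepG2 human liver cells, transiently transfected with multiple GAL4-UAS reporter units, were dosed and read at 24 h by XTT as cell number. Loss of signal was fitted relative to DMSO negative control baseline.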
A short description of test [2]: TOX21_p53_BLA_p2_viability: Viability Assessment in the Tox21 HCT-116 p53 Agonism Beta-lactamase Assay, Phase 2 (AID 2283591).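 Also: compound exposure lasted 16 h at 37 °C; actives lower the ATP signal meaning cytotoxicity.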 The essentials: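 Cytotoxicity readout: CellTiter-Glo ATP luminescence, 30 min at room temperature, after the beta-lactamase read. Cells were HCT116 exposed 16 h at 37C to compounds pin-transferred at 217-fold dilution from DMSO stocks.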

Test [3] concerns the target Cellular tumor antigen p53 (Homo sapiens) (UniProt P04637). Briefly: TOX21_p53_BLA_p2_ratio: Tox21 HCT-116 p53 Agonism Beta-lactamase Assay, Ratio, Phase 2 (AID 2283592). In a few lines:
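HCT116 cells carrying a p53-responsive beta-lactamase reporter were plated, incubated 5 h at 37C, then dosed with compounds in DMSO (217-fold dilution) for 16 h. CCF4-AM substrate was added for 2 h at room temperature; the 460/530 nm emission ratio gave gain-of-signal activity relative to DMSO.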

Test [4] can be described thus: TOX21_p53_BLA_p3_viability: Viability Assessment in the Tox21 HCT-116 p53 Agonism Beta-lactamase Assay, Phase 3 (AID 2283593).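 Also: cells exposed to compound for 16 h before reading.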 In a few lines: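 Cellular ATP was quantified by CellTiter-Glo luminescence, read after 30 min at room temperature. Beforehand, HCT116 cells (4000/well) received compound 5 h post-seeding, 217-fold diluted from DMSO, then incubated 16 h at 37C.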

The target in test [5] is Cellular tumor antigen p53 (Homo sapiens) (UniProt P04637). Briefly: TOX21_p53_BLA_p3_ratio: Tox21 HCT-116 p53 Agonism Beta-lactamase Assay, Ratio, Phase 3 (AID 2283596). In a few lines:
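HCT116 p53-bla cells (4000/well) given compound in DMSO (217-fold dilution) after 5 h, incubated 16 h at 37C. CCF4-AM substrate 2 h at room temperature; 460/530 nm emission ratio, gain fitted against DMSO.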

Test [6] in a line: TOX21_p53_BLA_p4_viability: Viability Assessment in the Tox21 HCT-116 p53 Agonism Beta-lactamase Assay, Phase 4 (AID 2283597).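 Also: hits lower the luminescence signal meaning cytotoxicity.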 The essentials:
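HCT116 p53-bla cells (4000/well) rested 5 h at 37C, then received compounds in DMSO (217-fold dilution) for 16 h at 37C, 5% CO2. CellTiter-Glo was added after the CCF4-AM read, and luminescence was read after 30 min at room temperature.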

In test [7] the target is Cellular tumor antigen p53 (Homo sapiens) (UniProt P04637). Briefly: TOX21_p53_BLA_p5_ratio: Tox21 HCT-116 p53 Agonism Beta-lactamase Assay, Ratio, Phase 5 (AID 2283599). In a few lines: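 Beta-lactamase reporter ratio (blue 460 nm over green 530 nm, 405 nm excitation) after 2 h CCF4-AM loading, in HCT-116 cells exposed 16 h at 37 C to compounds pinned at 217-fold dilution. Increases relative to DMSO baseline scored.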

For test [8] the target is unchanged. The test can be described thus: TOX21_p53_BLA_p4_ratio: Tox21 HCT-116 p53 Agonism Beta-lactamase Assay, Ratio, Phase 4 (AID 2283601). In a few lines: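 Signal is the blue/green (460nm/530nm) ratio of cleaved versus uncleaved CCF4-AM substrate, read after 2 h substrate loading. Cells were HCT116 carrying the p53-responsive beta-lactamase reporter, dosed 16 h at 37C, 5% CO2; CellTiter-Glo measured in parallel.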

Test [9] can be described thus: TOX21_p53_BLA_p5_viability: Viability Assessment in the Tox21 HCT-116 p53 Agonism Beta-lactamase Assay, Phase 5 (AID 2283600). The essentials:
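Cells were plated at 4000/well, rested 5 h at 37C, then given compounds in DMSO (217-fold dilution) for 16 h at 37C, 5% CO2. Following the CCF4-AM beta-lactamase read, CellTiter-Glo was added and luminescence was read after 30 min at room temperature.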

Sequence of Cellular tumor antigen p53 (Homo sapiens) (P04637 whole entry, looked up): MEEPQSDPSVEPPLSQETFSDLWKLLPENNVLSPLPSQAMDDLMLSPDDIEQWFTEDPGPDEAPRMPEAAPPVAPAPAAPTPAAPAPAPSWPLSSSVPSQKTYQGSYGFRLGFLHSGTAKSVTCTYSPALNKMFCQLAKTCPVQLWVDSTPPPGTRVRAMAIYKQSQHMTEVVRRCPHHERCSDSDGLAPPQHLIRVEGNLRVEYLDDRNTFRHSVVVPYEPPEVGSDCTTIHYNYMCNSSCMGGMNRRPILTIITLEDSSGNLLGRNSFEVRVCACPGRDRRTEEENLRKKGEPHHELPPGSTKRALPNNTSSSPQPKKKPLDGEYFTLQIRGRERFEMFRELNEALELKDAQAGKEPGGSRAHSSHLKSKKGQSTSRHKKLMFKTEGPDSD

In the case of `O=C/C=C/c1ccccc1`, the result in test [1], in test [2], in test [3], in [4], in test [5] and in [6] was inactive. Also, the outcome in [7] and in [8] was inactive.
On to `CC(Br)C(=O)O` (stereo not given), for which the outcome in test [1], in [2], in test [3], in test [4], in [5] and in [6] was inactive. The outcome in test [7] and in [8] was inactive.
In the case of `CN(C)P(=O)(N(C)C)N(C)C`, the outcome in test [1], in test [2], in test [3], in [5], in [6] and in test [7] was inactive. In addition, in test [8], the outcome was inactive.
By AC50 is commonly meant the concentration at which the activity in the assay is half-maximal. With `O=C(CCl)CCl`, the compound was classed as inactive in test [1], in [2], in test [5], in test [6], in test [7] and in test [8]. In addition, the AC50 in [4] was 19.3 µM (active) and 22.3 µM (active).
Turning to `CNC(=O)O/N=C/C(C)(C)S(C)=O` (stereo not given), the compound was called inactive in [1], in test [2], in test [3], in test [5], in test [7] and in test [8].
For `CCCCOCCOC(C)=O`, the compound was called inactive in [1], in test [2], in [3], in test [4], in [5] and in test [6]. The result in test [7] and in test [8] was inactive.
Regarding `CCCCC(CC)CO[N+](=O)[O-]` (stereo not given), the compound was classed as inactive in test [1], in [2], in test [3], in test [5] and in [8].
In the case of `Cl/C=C\C[N+]12CN3CN(CN(C3)C1)C2`, the compound was classed as inactive in [1], in [2], in [3], in test [4], in [5] and in test [7]. Also, the outcome in test [8] was inactive.
Consider `C[C@H]1O[C@@H](O[C@H]2[C@@H](O)C[C@H](O[C@H]3[C@@H](O)C[C@H](O[C@H]4CC[C@@]5(C)[C@H](CC[C@@H]6[C@@H]5CC[C@]5(C)[C@@H](C7=CC(=O)OC7)CC[C@]65O)C4)O[C@@H]3C)O[C@@H]2C)C[C@H](O)[C@@H]1O`, for which the outcome in test [1], in [3], in test [5], in test [7] and in test [8] was inactive. Further, the AC50 in test [2] is 35.6 nM (active) and 51.1 nM (active); in test [4] it was 30 nM (active) and 51.3 nM (active); in test [6], 40.5 nM (active) and 66.7 nM (active).
As for `Nc1ccc(-c2ccc(N)c(Cl)c2)cc1Cl`, the compound was classed as inactive in [1], in test [2], in [5], in test [6], in [7] and in [9]. For the same compound, the result in test [8] was inactive. Besides, the AC50 in test [3] was 14.4 µM (active) and 13.7 µM (active) and 16.7 µM (active); in test [5] it was 15.7 µM (active) and 18.6 µM (active); in test [7] it was 16.3 µM (active) and 43.3 µM (active); in test [8] it was 33.6 µM (active).
Turning to `COC(=O)c1sccc1S(=O)(=O)NC(=O)Nc1nc(C)nc(OC)n1`, the compound was called inactive in test [1], in [2], in [3], in [5], in [6] and in test [7]. Moreover, the result in test [8] was inactive.
As for `CC(=O)c1cc(C(C)(C)C)cc2c1CCC2(C)C`, the call in test [1], in [2], in [3], in test [4], in test [5] and in test [7] was inactive. Besides, the compound was called inactive in test [9] and in [8].
On to `COc1cccc(C=O)c1`, for which the result in [1], in test [2], in test [3], in test [4], in [5] and in [7] was inactive. Moreover, the call in [9] and in [8] was inactive.
For `CCC(C)c1cccc(C(C)CC)c1O` (stereo not given), the result in test [1], in test [2], in test [3], in test [4], in [6] and in test [7] was inactive. In addition, the outcome in test [8] was inactive.
On to `Nc1ncc([N+](=O)[O-])s1`, for which the compound was classed as inactive in test [1], in test [2], in test [3], in [4], in [5] and in test [7]. Also, the outcome in test [8] was inactive.
Turning to `CCOC(=O)Nc1cccc(OC(=O)Nc2ccccc2)c1`, the compound was called inactive in test [1], in [2], in test [3], in [6] and in test [9].
`ClCc1ccccn1`: the outcome in test [1], in test [2], in test [3], in test [6], in test [7] and in [8] was inactive.
With `COc1ccc(C=O)cc1OC`, the call in [1], in test [2], in test [3], in [5], in test [7] and in test [8] was inactive.
`COP(=S)(OC)Oc1ccc(S(=O)(=O)N(C)C)cc1`: the compound was classed as inactive in test [1], in test [2], in test [3], in [4], in test [5] and in test [6]. Also, the result in test [7] and in test [8] was inactive.
For the compound `CCOC(=O)/C=C(C)/C=C/C[C@@H](C)CCCC(C)C`, the compound was called inactive in test [1], in test [2], in test [3], in [5], in test [6] and in test [7]. The outcome in test [8] was inactive. In addition, in [4], the AC50 is 58.3 µM (active).
As to `CCC(=O)c1ccccc1`, the call in [1], in test [2], in [3], in test [6] and in test [7] was inactive.
